BAZ2B block: blocks human BAZ2B; Q9UIF8; AlphaScreen BAZ2B-H3K14Ac peptide displacement; Potency, µM (titrated, usually from 114 µM), actives largely listed as inhibitors; 4.4% of 360,000 active; AID 504333; also: nearly all actives have a fitted effect of over 60% in size
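Inhibition is scored as reduced AlphaScreen emission. The BAZ2B/b-H3(5-23)K14Ac complex (50 nM each) in PBS pH 7.4, 0.01% Tween-20 meets compound (up to 110 uM) for 30 min at RT before bead addition.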
G9a block: G9a (human) methyltransferase inhibition; AID 504332; G9a H3K9 monomethylation, AlphaScreen, 2 h; 8.8% of 350,000 active; Potency, µM (highest dose often 102 µM), usual class: inhibitors; also: nearly all actives have a fitted effect of over 75% in size
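Using a bead-based AlphaScreen, monomethylated H3K9 product from 2 h room-temperature reactions (G9a 20 nM, peptide 500 nM, SAM 20 uM) was detected with 0.5 ug/mL rabbit anti-H3K9me1 antibody.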
HP1b binding inh: HP1-beta chromodomain-methylated histone interaction inhibition; P83916; AlphaScreen HP1-beta / biotin-H3K9me3 peptide binding; Potency, µM (titrated, usually from 114 µM), usual class: inhibitors; 0.56% of 390,000 active; AID 540317; also: nearly all actives have a fitted effect of over 70% in size
Target sequence (P83916 whole entry, looked up): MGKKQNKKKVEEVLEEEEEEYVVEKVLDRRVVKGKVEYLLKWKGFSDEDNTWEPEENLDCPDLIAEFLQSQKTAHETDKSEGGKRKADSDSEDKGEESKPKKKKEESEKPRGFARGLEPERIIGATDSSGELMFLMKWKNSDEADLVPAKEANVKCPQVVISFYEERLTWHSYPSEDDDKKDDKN
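HP1-beta protein (50 nM final) preincubated 30 min at room temperature with biotinylated H3(1-18)K9me3 peptide (50 nM) in PBS pH 7.4, 0.01% Tween-20, then compound added for 30 min. AlphaScreen streptavidin donor/nickel chelate acceptor beads (10 ug/mL final), 30 min dark, luminescence read.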
JMJD2A Tudor inh: JMJD2A Tudor domain (human) inhibition. O75164. AlphaScreen JMJD2A-Tudor / H3K4me3 peptide binding. Potency, µM (top dose mostly 114 µM), most hits filed as inhibitors. 4.4% of 390,000 active. AID 504339; also: nearly all actives have a fitted effect of over 50% in size
PLK1 PBD block: inhibitors of human PLK1 polo-box domain binding. AID 720504. P53350. Plk1 PBD binding of FITC phosphopeptide, fluorescence polarization. 2.8% of 360,000 active. Potency, µM, hits mostly inhibitors; also: series mostly up to about 57 µM; nearly all actives have a fitted effect of over 65% in size
Target sequence (P53350 whole entry, looked up, the tested form may be a part): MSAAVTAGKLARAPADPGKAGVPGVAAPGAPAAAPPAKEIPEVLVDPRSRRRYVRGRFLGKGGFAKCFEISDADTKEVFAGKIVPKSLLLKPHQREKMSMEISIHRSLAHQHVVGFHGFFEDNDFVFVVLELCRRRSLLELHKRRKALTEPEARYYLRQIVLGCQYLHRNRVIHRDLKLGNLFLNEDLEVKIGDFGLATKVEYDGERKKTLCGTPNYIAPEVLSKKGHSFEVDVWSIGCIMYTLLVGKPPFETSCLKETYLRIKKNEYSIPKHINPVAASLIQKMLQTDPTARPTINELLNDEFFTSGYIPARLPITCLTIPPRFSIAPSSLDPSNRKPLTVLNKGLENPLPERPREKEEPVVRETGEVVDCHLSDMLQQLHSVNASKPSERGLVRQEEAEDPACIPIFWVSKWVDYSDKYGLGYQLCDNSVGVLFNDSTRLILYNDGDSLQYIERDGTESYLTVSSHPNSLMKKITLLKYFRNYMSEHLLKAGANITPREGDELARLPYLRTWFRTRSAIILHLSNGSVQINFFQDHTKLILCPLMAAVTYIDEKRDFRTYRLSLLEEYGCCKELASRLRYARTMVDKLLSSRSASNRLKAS
Sfp PPTase inh: Sfp phosphopantetheinyl transferase inhibition. Biochemical Sfp PPTase activity, qHTS. 3.5% of 310,000 active. Potency, µM, hits mostly inhibitors. AID 1490;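 also: the enzyme is Sfp with the accession as filed and its product quenches rhodamine fluorescence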
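Fluorescence-quenching assay with 15 nM Sfp, 5 uM rhodamine-CoA and 12.5 uM BHQ-2-labelled ybbR peptide in pH 7.6 Hepes/MgCl2 buffer. Enzyme was pre-incubated with compound for 15 min at room temperature. Rate was taken from the 30-min fluorescence change (525/598 nm).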
Large screens that a line does not name were inactive. Only some compounds are listed: those with a hit (about 12% of all), similar ones and a draw of the others. Calls follow the shape of the dose curve; as a rule, active = well fitted curve in the direction sought with a large enough effect; inconclusive = small, poorly fitted or top-dose-only effect, or another doubt; inactive = no such curve, though single readings can be large; an effect the other way counts as inactive or inconclusive.

Cc1ccc(N2C(=O)C(Cc3ccc(O)cc3)NC2=S)cc1C (stereo not given)	none
O=C(Cn1cnc([N+](=O)[O-])n1)N/N=C/c1cc(Cl)ccc1O	BAZ2B block 28µM, JMJD2A Tudor inh 32µM
COC(=O)NC(CC(C)=O)c1cccs1 (stereo not given)	none (no result: BAZ2B block, G9a block, HP1b binding inh, JMJD2A Tudor inh, PLK1 PBD block)
CCn1c(-c2cc3c(C(F)(F)F)nn(C)c3s2)n[nH]c1=S	G9a block 5.62µM, JMJD2A Tudor inh 8.91µM, Sfp PPTase inh 70.8µM
COC(=O)C1=C(C)N(Cc2ccccc2)C(=NCCc2cccnc2)N[C@H]1c1ccc(Br)cc1	BAZ2B block 56µM, JMJD2A Tudor inh 28µM
COc1ccc2c(c1)-c1nc(NC(=O)c3ccco3)sc1CC2	G9a block 25.1µM, PLK1 PBD block inconclusive
Clc1ccc(-c2nc(CSc3ccccn3)cs2)cc1	none (no result: BAZ2B block, G9a block, HP1b binding inh, JMJD2A Tudor inh, Sfp PPTase inh)
COc1ccccc1NC(=O)Nc1ccccc1Br	PLK1 PBD block 11.9µM
CCc1nnc(N/N=C/c2cc(C)c(C)cc2C)n1N	G9a block 79µM
CCN(CC)S(=O)(=O)c1ccc(OC)c(-n2cnnn2)c1	none
O=C(O)C1CCCCC1C(=O)NCc1ccc(Cl)c(Cl)c1 (stereo not given)	PLK1 PBD block 30µM
O=C(CSc1ccc([N+](=O)[O-])cn1)Nc1ccc2[nH]c(=O)[nH]c2c1	G9a block 31.6µM
Cc1cc(C)nc(SC/C=C/c2ccccc2)n1	PLK1 PBD block inconclusive, Sfp PPTase inh 89µM (no result: G9a block)
COc1ccc(/C=C2\SC(=S)N(CCCC(=O)Nc3ccc(O)cc3)C2=O)cc1	none
Cc1ccc(C(=O)Nc2nnc(S(=O)(=O)N(C)Cc3ccc(F)cc3)s2)cc1	none (no result: PLK1 PBD block, Sfp PPTase inh)
Cc1ccc(-n2c3nc(=O)[nH]c(=O)c-3cc3cc([N+](=O)[O-])ccc32)cc1C	G9a block 45µM, PLK1 PBD block 8.4µM
Cc1cc[n+](-c2[nH]c(=O)sc2/C=N/N=C(\[O-])c2ccncc2)cc1C	BAZ2B block inconclusive, Sfp PPTase inh inconclusive
CC(=O)Nc1ccc(Nc2nc(C)c([N+](=O)[O-])c(Nc3ccccc3)n2)cc1	G9a block inconclusive
O=C(O)c1ccc(Cn2cnc3scc(-c4ccccc4)c3c2=O)cc1	none
O=C(c1cnccn1)N1CCC[C@@]2(CCN(C(c3ccccc3)c3ccccc3)C2)C1	none (no result: BAZ2B block, HP1b binding inh, JMJD2A Tudor inh, PLK1 PBD block)
CC(=O)Nc1ccc2nc(SCC(=O)Nc3ccc(N4CCOCC4)c(Cl)c3)sc2c1	BAZ2B block 11µM
C/C=C/C(=O)[C@@H](C)[C@@H](/C=C/C[Si](C)(C)C)c1ccccc1	none (no result: BAZ2B block, G9a block, PLK1 PBD block)
Cc1ccc(/C([O-])=C(/C(=S)NCCN2CCOCC2)[n+]2ccccc2)cc1[N+](=O)[O-]	Sfp PPTase inh 20µM
Oc1ccc(NC(=S)Nc2ccc(O)cc2)cc1	G9a block 50µM, Sfp PPTase inh 45µM
COCCCN(C(=O)CSc1nc2ccccc2c(=O)n1C)c1c(N)n(Cc2ccccc2)c(=O)[nH]c1=O	none (no result: BAZ2B block, G9a block, Sfp PPTase inh)
Cc1nc2c(C)cccn2c1/C(O)=C1\C(=O)C(=O)N(CCN2CCOCC2)C1c1cccs1 (stereo not given)	BAZ2B block inconclusive, G9a block 20µM, JMJD2A Tudor inh inconclusive
CCCCOC(=O)C1CCCC(C(=O)OCCCC)N1 (stereo not given)	G9a block 50µM
COc1cc(/C=C(\C#N)C(=O)N2CCCCC2)ccc1O	none
O=C(CSc1ccc(-c2ccco2)nn1)NC1CCCC1	G9a block inconclusive
COc1ccc(CN(Cc2ccccn2)S(=O)(=O)c2ccc(-n3cnnn3)cc2)cc1	none
CC(=O)Nc1ccc(OC(C)=O)cc1	none (no result: BAZ2B block, HP1b binding inh, JMJD2A Tudor inh, PLK1 PBD block)
COc1cc(/C=N/NC(=O)c2ccc3c(c2)OCO3)ccc1O	G9a block inconclusive
C=CCn1c(Cc2cccs2)nnc1SCC(=O)c1ccc2ccccc2c1	G9a block 28µM
Cn1c(C(=O)N2CCCC(C(=O)NCc3ccc4c(c3)OCO4)C2)cc2sccc21 (stereo not given)	BAZ2B block inconclusive, G9a block 50.1µM
CC(C)CNC(=O)c1ccccc1SCC(=O)NC12CC3CC(CC(C3)C1)C2	none
CC1CCCCN1CCCNC(=O)c1ccc2c(c1)sc1nc(-c3ccc(F)cc3)cn12 (stereo not given)	none (no result: PLK1 PBD block, Sfp PPTase inh)
CC1CC[C@@]23CCC4(C)[C@@]5(C)CCC6C(C)(C)C(=O)CC[C@@]6(C)C5C=C[C@@]4(OC2=O)C3C1C (stereo not given in full)	none (no result: BAZ2B block, G9a block, HP1b binding inh, JMJD2A Tudor inh, PLK1 PBD block)
O=C(CCc1nnc(CCc2ccccc2)o1)N1CCCC1c1nccs1 (stereo not given)	none
CCN(CC(=O)Nc1ccccc1OC)C(=O)c1cccc(-n2cccc2)c1	BAZ2B block inconclusive, G9a block 45µM, JMJD2A Tudor inh inconclusive
CCOC(=O)C(=O)NNc1ccccc1C	none
CC(C)C(=O)N1CCc2cc(-c3csc(N)n3)ccc21	BAZ2B block inconclusive, G9a block inconclusive, PLK1 PBD block 24µM, Sfp PPTase inh 40µM
Cc1nc2sc3c(c2c(=O)n1NC(=O)CCBr)CCCC3	G9a block 50µM
CN1C(=O)N(CC(=O)Nc2cccc(S(=O)(=O)N(C)c3ccccc3)c2)C(=O)C12CCCCC2	G9a block 56µM (no result: Sfp PPTase inh)
CCCCn1c(Cc2ccccc2)n[nH]c1=S	G9a block 13µM, HP1b binding inh inconclusive, JMJD2A Tudor inh 4µM, Sfp PPTase inh inconclusive
CCOc1ccc(NC(=O)CSc2ccc(-c3ccco3)nn2)cc1	G9a block inconclusive
CC(C)C[C@H](NC(=O)c1nc[nH]c1C(=O)N[C@@H](CC(C)C)C(=O)OC(C)(C)C)C(=O)OCc1ccccc1	none
CCOc1cc(-c2nnc(SCC(=O)NCc3ccccc3)nc2-c2ccc(OC)c(OCC)c2)ccc1OC	BAZ2B block 50µM, G9a block 7.9µM, JMJD2A Tudor inh inconclusive (no result: PLK1 PBD block, Sfp PPTase inh)
COc1cccc2cc(C(=O)C3=C(O)C(=O)N(CCN(C)C)C3c3ccc(F)cc3)oc12 (stereo not given)	G9a block 50µM
CCC(=O)Nc1cccc(NC(=O)c2ccc(C)cc2Cl)c1	none (no result: G9a block)
COc1ccc(C(=O)N2CCC3(CCCN(CC(C)C)C3)CC2)cc1	none (no result: BAZ2B block, HP1b binding inh, JMJD2A Tudor inh, PLK1 PBD block)
CC(C)[C@@H](CC(=O)N[C@@H]1CCNC[C@H]1C(=O)N[C@H](CC(=O)N[C@@H](CCC(=O)O)CC(=O)O)Cc1c[nH]c2ccccc12)NC(=O)C[C@H](CO)NC(=O)[C@@H]1CNCC[C@H]1N	none (no result: BAZ2B block, G9a block, HP1b binding inh, JMJD2A Tudor inh, PLK1 PBD block)
O=C(N/N=C\c1ccccn1)c1cccc(C(=O)N/N=C\c2ccccn2)n1	none (no result: BAZ2B block, G9a block, Sfp PPTase inh)
NS(=O)(=O)c1ccc(CCNC(=O)Cc2ccc(S(=O)(=O)N3CCCC3)s2)cc1	BAZ2B block 56.2µM, HP1b binding inh inconclusive, JMJD2A Tudor inh inconclusive
CC1CCC2(CC1)NC(=O)N(Cc1cc(=O)n3ccsc3n1)C2=O (stereo not given)	none (no result: G9a block)
Cc1[nH]n(-c2ccccc2)c(=O)c1/C=N/NC(=O)COc1ccccc1[N+](=O)[O-]	BAZ2B block 79µM, JMJD2A Tudor inh 79µM
CCC1CCC2(CC1)NC(=O)N(CC(=O)Nc1cccc(S(=O)(=O)N(C)c3ccccc3)c1)C2=O (stereo not given)	G9a block 5.6µM (no result: Sfp PPTase inh)
COc1cccc(C(=O)N2CCN(Cc3ccccc3[N+](=O)[O-])CC2)c1	BAZ2B block inconclusive, G9a block 11.2µM, HP1b binding inh inconclusive, JMJD2A Tudor inh 22.4µM
CCCCCCCC#Cc1ccccc1/C=N/S(=O)C(C)(C)C (stereo not given)	none (no result: BAZ2B block, G9a block, HP1b binding inh, JMJD2A Tudor inh, PLK1 PBD block)
COc1ccc(NC(=O)/C(C#N)=C\C=C\c2ccco2)cc1	BAZ2B block inconclusive, G9a block inconclusive, HP1b binding inh inconclusive, JMJD2A Tudor inh inconclusive
CC(C)Cc1nnc(NC(=O)CS(=O)(=O)Cc2ccccc2)s1	G9a block 8.9µM, PLK1 PBD block 24µM
O=C(NNC(=O)c1cc2cc(Br)ccc2oc1=O)c1ccc(O)cc1O	BAZ2B block 11µM, JMJD2A Tudor inh inconclusive, PLK1 PBD block inconclusive
Cc1ccc(S(=O)(=O)N[C@H](C(=O)OCC(=O)N2N=C(c3ccc(Cl)cc3)CC2c2ccco2)C(C)C)cc1 (stereo not given in full)	Sfp PPTase inh 79µM
COc1ccc(NC(=O)C2CCCN2C(=O)NC2CCCCC2)c(OC)c1 (stereo not given)	none
